Experimental data as given in ChEMBL document CHEMBL5724796, “Tm Shift (DSF) assay results for EUbOPEN Chemogenomics Library” (2024).
Values joined by “and” are separate entries in the source; they are usually repeats but may differ in a detail not shown here. Equal values may be shown once.

What was measured:
Conditions in all cases: Compound concentration 20.0 uM
[1] = target: Tyrosine-protein kinase ABL1 (Homo sapiens) (UniProt P00519)
[2] = target: Bromodomain-containing protein 4 (Homo sapiens) (UniProt O60885)
[3] = target: Cyclin-dependent kinase 2 (Homo sapiens) (UniProt P24941)
[4] = target: Casein kinase I isoform delta (Homo sapiens) (UniProt P48730)
Sequence of Casein kinase I isoform delta (Homo sapiens) (P48730 whole entry, looked up, canonical isoform): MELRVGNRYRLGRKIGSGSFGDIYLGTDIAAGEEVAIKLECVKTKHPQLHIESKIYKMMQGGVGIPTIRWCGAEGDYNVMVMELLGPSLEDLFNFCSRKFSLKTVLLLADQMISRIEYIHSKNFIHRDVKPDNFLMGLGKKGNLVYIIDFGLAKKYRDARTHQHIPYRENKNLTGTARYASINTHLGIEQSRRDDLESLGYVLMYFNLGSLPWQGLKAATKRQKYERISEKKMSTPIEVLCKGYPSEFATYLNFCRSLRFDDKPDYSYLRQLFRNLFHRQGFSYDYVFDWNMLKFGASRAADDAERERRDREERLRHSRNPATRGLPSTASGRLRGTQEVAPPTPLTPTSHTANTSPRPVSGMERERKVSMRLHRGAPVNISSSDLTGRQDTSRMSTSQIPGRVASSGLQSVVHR

[5] = target: Glycogen synthase kinase-3 beta (Homo sapiens) (UniProt P49841)
Sequence of Glycogen synthase kinase-3 beta (Homo sapiens) (P49841 whole entry, looked up): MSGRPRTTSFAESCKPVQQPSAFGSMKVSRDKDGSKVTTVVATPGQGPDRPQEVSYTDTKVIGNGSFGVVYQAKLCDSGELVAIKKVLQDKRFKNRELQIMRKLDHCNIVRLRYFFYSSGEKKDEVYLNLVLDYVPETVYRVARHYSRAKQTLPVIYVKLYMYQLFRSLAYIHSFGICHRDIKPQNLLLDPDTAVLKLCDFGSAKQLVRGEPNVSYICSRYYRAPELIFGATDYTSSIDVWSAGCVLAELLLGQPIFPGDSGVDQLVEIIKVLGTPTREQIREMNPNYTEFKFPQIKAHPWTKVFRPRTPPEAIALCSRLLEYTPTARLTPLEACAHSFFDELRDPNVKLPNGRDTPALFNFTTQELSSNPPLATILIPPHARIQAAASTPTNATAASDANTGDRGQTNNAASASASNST

[6] = target: Mitogen-activated protein kinase 1 (Homo sapiens) (UniProt P28482)
Sequence of Mitogen-activated protein kinase 1 (Homo sapiens) (P28482 whole entry): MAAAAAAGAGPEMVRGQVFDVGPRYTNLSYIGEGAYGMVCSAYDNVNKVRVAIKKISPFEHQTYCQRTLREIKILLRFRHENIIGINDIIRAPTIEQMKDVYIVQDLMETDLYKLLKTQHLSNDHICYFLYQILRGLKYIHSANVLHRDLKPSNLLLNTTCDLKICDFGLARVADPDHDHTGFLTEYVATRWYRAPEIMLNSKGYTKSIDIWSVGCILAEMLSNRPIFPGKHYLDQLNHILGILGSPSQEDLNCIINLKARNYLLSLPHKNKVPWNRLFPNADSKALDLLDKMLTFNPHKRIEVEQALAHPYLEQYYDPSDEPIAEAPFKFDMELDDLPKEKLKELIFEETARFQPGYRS

[7] = target: T1, Aurora kinase A (Homo sapiens) (UniProt O14965)
T1 sequence (whole entry): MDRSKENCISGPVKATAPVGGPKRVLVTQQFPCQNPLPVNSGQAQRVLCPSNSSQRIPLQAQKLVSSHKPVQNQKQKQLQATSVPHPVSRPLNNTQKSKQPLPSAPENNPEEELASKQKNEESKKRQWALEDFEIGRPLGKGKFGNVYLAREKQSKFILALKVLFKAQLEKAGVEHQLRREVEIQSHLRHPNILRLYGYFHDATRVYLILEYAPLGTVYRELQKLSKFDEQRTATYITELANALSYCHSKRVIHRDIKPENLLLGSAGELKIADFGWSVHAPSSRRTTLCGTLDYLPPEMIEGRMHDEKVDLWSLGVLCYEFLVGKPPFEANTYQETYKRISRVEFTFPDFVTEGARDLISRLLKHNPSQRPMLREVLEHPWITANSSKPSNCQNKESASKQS

[8] = target: T2, Transcription intermediary factor 1-alpha (Homo sapiens) (UniProt O15164)
T2 sequence (whole entry): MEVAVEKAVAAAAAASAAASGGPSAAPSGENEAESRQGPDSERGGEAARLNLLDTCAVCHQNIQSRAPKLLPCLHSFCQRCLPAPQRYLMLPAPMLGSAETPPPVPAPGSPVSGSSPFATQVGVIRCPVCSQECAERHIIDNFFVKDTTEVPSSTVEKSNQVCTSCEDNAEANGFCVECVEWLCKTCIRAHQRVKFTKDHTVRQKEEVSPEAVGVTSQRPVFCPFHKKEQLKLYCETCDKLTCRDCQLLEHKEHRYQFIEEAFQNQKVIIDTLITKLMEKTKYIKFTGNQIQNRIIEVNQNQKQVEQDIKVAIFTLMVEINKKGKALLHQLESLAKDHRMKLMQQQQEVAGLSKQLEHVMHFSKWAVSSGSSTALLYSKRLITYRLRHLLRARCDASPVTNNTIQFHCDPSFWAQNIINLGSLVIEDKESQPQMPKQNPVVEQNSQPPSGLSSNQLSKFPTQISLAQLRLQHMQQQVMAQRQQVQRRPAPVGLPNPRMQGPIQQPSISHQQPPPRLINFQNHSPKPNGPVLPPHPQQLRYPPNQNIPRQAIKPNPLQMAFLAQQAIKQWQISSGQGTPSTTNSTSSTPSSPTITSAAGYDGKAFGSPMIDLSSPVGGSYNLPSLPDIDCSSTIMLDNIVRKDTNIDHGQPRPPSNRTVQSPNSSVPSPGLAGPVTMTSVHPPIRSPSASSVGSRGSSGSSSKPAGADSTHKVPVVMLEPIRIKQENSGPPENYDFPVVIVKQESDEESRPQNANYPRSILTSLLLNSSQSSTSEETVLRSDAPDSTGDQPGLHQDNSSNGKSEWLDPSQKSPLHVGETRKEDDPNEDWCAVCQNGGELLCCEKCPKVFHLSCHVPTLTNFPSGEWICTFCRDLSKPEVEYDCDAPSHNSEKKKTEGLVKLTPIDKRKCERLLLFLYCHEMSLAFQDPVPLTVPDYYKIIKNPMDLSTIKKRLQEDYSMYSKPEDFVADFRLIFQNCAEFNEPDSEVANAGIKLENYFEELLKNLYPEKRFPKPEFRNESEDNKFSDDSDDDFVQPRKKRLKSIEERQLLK

Sequence of Tyrosine-protein kinase ABL1 (Homo sapiens) (P00519 whole entry): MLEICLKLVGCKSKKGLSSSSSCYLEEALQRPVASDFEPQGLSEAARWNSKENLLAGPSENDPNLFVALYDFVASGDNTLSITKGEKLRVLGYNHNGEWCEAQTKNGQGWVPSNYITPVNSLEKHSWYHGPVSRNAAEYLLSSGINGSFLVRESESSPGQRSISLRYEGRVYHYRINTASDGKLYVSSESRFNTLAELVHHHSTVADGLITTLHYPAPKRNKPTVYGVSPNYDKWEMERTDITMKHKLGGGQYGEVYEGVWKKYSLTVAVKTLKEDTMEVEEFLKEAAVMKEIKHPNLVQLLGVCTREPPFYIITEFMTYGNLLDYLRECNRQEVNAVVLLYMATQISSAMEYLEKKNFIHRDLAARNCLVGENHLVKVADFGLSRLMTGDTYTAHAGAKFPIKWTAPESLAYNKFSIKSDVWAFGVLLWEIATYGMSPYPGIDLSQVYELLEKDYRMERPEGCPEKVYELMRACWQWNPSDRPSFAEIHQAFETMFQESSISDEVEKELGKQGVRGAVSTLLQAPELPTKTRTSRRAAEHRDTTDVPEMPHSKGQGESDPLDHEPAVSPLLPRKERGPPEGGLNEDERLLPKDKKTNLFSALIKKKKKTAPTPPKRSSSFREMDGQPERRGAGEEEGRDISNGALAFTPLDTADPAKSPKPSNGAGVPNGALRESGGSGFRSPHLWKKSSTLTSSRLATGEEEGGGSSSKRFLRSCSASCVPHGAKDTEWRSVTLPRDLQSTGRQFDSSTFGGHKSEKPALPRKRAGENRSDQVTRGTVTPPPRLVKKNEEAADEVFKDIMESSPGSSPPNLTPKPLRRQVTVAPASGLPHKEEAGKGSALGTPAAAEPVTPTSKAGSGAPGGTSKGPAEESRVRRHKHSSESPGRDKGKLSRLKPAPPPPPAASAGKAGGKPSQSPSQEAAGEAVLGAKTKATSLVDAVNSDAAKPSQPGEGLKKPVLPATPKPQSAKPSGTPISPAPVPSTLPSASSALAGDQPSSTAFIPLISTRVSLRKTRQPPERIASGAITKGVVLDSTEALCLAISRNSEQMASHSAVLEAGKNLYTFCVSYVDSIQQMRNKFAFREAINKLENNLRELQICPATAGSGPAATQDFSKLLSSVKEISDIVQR

Cc1nc(-c2cnn(C)c2-c2ccc(C(F)(F)F)cn2)c2c(N3CCC3)ncnn12
ΔTm [1]: 0.74 °C | ΔTm [2]: -3.11 °C | ΔTm [3]: 0.08 °C | ΔTm [4]: -0.17 °C | ΔTm [5]: -0.34 °C | ΔTm [6]: 0.1 °C | ΔTm [7]: -2.46 °C | ΔTm [8]: 0.34 °C

CCCc1nc(C)c2c(=O)nc(-c3cc(S(=O)(=O)N4CCN(CC)CC4)ccc3OCC)[nH]n12
ΔTm [1]: 0.09 °C | ΔTm [2]: 1.95 °C | ΔTm [3]: 1 °C | ΔTm [4]: 0.05 °C | ΔTm [5]: -1.14 °C | ΔTm [6]: 0.18 °C | ΔTm [7]: -2.18 °C | ΔTm [8]: 1.86 °C

CCCCCCCC(=O)N[C@H](CN1CCCC1)[C@H](O)c1ccc2c(c1)OCCO2
ΔTm [1]: 0.07 °C | ΔTm [2]: -0.36 °C | ΔTm [3]: -0.06 °C | ΔTm [4]: -0.32 °C | ΔTm [5]: -0.11 °C | ΔTm [6]: 0.14 °C | ΔTm [7]: -1.58 °C | ΔTm [8]: -0.39 °C

Cc1cc(C)nc(SCC(=O)Nc2ncc(Cc3cccc4ccccc34)s2)n1
ΔTm [1]: 1.25 °C | ΔTm [2]: -0.67 °C | ΔTm [3]: 0.38 °C | ΔTm [4]: 5.19 °C | ΔTm [5]: -0.21 °C | ΔTm [6]: -4.06 °C | ΔTm [7]: -1.18 °C | ΔTm [8]: 5.54 °C

C[C@H](Nc1nc2c(cnn2C2CCCC2)c(=O)[nH]1)c1ccc(Cl)cc1
ΔTm [1]: -2.54 °C | ΔTm [2]: -1.24 °C | ΔTm [3]: -1 °C | ΔTm [4]: 0.11 °C | ΔTm [5]: -1.9 °C | ΔTm [6]: -7.46 °C | ΔTm [7]: -6.85 °C | ΔTm [8]: 0.56 °C

O=C(O)Cc1ccc(Cc2cc(-c3cccc(Cl)c3)nc(C(F)(F)F)c2)cc1
ΔTm [1]: 0.68 °C | ΔTm [2]: -4.37 °C | ΔTm [3]: 1.64 °C | ΔTm [4]: -0.18 °C | ΔTm [5]: -1.53 °C | ΔTm [6]: 0.39 °C | ΔTm [7]: -2.1 °C | ΔTm [8]: -0.93 °C

CCN(CC)c1ccc(C2=NNC(=O)C[C@H]2C)cc1[N+](=O)[O-]
ΔTm [1]: 0.04 °C | ΔTm [2]: 0.2 °C | ΔTm [3]: -0.04 °C | ΔTm [4]: 0.06 °C | ΔTm [5]: 0.13 °C | ΔTm [6]: -0.11 °C | ΔTm [7]: -0.2 °C | ΔTm [8]: -0.15 °C

CC(=O)N[C@@H](CCCCNC(=O)CSCCNC(=O)CCNC(=O)[C@H](O)C(C)(C)COP(=O)(O)OP(=O)(O)OC[C@H]1O[C@@H](n2cnc3c(N)ncnc32)[C@H](O)[C@@H]1OP(=O)(O)O)C(N)=O
ΔTm [1]: 0.23 °C | ΔTm [2]: -2 °C | ΔTm [3]: -0.07 °C | ΔTm [4]: -0.41 °C | ΔTm [5]: -0.08 °C | ΔTm [6]: -0.01 °C | ΔTm [7]: -0.37 °C | ΔTm [8]: 1.51 °C

COC[C@@H]1CCCN1S(=O)(=O)c1ccc2c(c1)C(=O)C(=O)N2
ΔTm [1]: 0.35 °C | ΔTm [2]: -1.47 °C | ΔTm [3]: -0.41 °C | ΔTm [4]: 0.01 °C | ΔTm [5]: -0.2 °C | ΔTm [6]: -0.37 °C | ΔTm [7]: -0.97 °C | ΔTm [8]: -0.89 °C

NC(=S)c1cccc(-c2cn(C3CCN(S(=O)(=O)C(F)(F)F)CC3)c3cc(CNC(=O)C4CNC4)ccc23)c1
ΔTm [1]: 0.61 °C | ΔTm [2]: -0.14 °C | ΔTm [3]: 1.5 °C | ΔTm [4]: -0.09 °C | ΔTm [5]: -0.8 °C | ΔTm [6]: 0.28 °C | ΔTm [7]: -1.57 °C | ΔTm [8]: 0 °C

COCc1nc(C(F)(F)F)[nH]c1-c1cc(C(=O)N2CC(c3ccc(C#N)cc3)C2)c(C)cc1C
ΔTm [1]: 0.13 °C | ΔTm [2]: -3.21 °C | ΔTm [3]: -0.08 °C | ΔTm [4]: -0.27 °C | ΔTm [5]: -1.21 °C | ΔTm [6]: 0.07 °C | ΔTm [7]: -2.54 °C | ΔTm [8]: -1.79 °C

Cc1[nH]c2c(N3CCO[C@H](CO)C3)c(C#N)c(C(F)(F)F)nc2c1Cl
ΔTm [1]: 0.59 °C | ΔTm [2]: -1.62 °C | ΔTm [3]: 1.92 °C | ΔTm [4]: 0.2 °C | ΔTm [5]: 1.93 °C | ΔTm [6]: 1.85 °C | ΔTm [7]: -1.95 °C | ΔTm [8]: -1.25 °C

CCn1c(=O)c(C)cn(Cc2nnc(-c3ccc(F)c(O)c3F)s2)c1=O
ΔTm [1]: 0.41 °C | ΔTm [2]: -1.52 °C | ΔTm [3]: -0.07 °C | ΔTm [4]: 0.26 °C | ΔTm [5]: 0 °C | ΔTm [6]: -0.2 °C | ΔTm [7]: -0.34 °C | ΔTm [8]: -0.63 °C

CNc1ncc2cc(-c3cc(NC(=O)NCCC(C)(C)C)c(F)cc3C)c(C)nc2n1
ΔTm [2]: -2.79 °C | ΔTm [3]: 0.45 °C | ΔTm [4]: 0.25 °C | ΔTm [5]: 1.15 °C | ΔTm [6]: -2.34 °C | ΔTm [7]: -0.92 °C | ΔTm [8]: -0.11 °C

COc1cc2c(NCC3CCN(C)CC3)cc(-c3ccc(C)o3)nc2cc1OCCCN1CCCC1
ΔTm [1]: -0.17 °C | ΔTm [2]: -1.85 °C | ΔTm [3]: 0.22 °C | ΔTm [4]: 0.3 °C | ΔTm [5]: -1.71 °C | ΔTm [6]: 0.07 °C | ΔTm [7]: 0.46 °C | ΔTm [8]: -1.43 °C

FC(F)(F)Oc1ccc(Oc2ccnc(N3CCC(NC(=S)Nc4cccnc4)CC3)c2Cl)c(Cl)c1
ΔTm [1]: 0 °C and -0.06 °C | ΔTm [2]: -3.17 °C and -5.35 °C | ΔTm [3]: -0.35 °C and 0.35 °C | ΔTm [4]: -2.73 °C and 0.27 °C | ΔTm [7]: 0.16 °C and -1.29 °C | ΔTm [8]: 1.66 °C and 0 °C

Cc1nc(Nc2ncc(C(=O)Nc3c(C)cccc3Cl)s2)cc(N2CCN(CCO)CC2)n1
ΔTm [2]: -1.33 °C | ΔTm [3]: 0.19 °C | ΔTm [4]: 1.36 °C | ΔTm [5]: -0.52 °C | ΔTm [6]: -0.01 °C | ΔTm [7]: 4.44 °C | ΔTm [8]: -0.67 °C

N#Cc1cc2cc(CN3CCC(Nc4ncnc5sc(CC(F)(F)F)cc45)CC3)ccc2[nH]1
ΔTm [1]: 0.42 °C | ΔTm [2]: 1.04 °C | ΔTm [3]: 0.06 °C | ΔTm [4]: 1.89 °C | ΔTm [5]: -0.5 °C | ΔTm [6]: 0.61 °C | ΔTm [7]: -0.57 °C | ΔTm [8]: 1.28 °C

Cn1cc(NC(=O)c2cc(F)cc(F)c2)c(C(=O)NC2CCNCC2)n1
ΔTm [1]: 0.23 °C | ΔTm [2]: -2.12 °C | ΔTm [3]: -0.02 °C | ΔTm [4]: 1.02 °C | ΔTm [5]: -0.14 °C | ΔTm [6]: -0.35 °C | ΔTm [7]: -0.65 °C | ΔTm [8]: -0.68 °C

Nc1ncnc2nc(-c3ccc(N4CCOCC4)nc3)cc(-c3cccc(Br)c3)c12
ΔTm [1]: 4.32 °C | ΔTm [2]: -3.54 °C | ΔTm [3]: 0.07 °C | ΔTm [4]: 2.63 °C | ΔTm [5]: -0.95 °C | ΔTm [6]: -0.25 °C | ΔTm [7]: 0.37 °C | ΔTm [8]: 0.24 °C
